The results in this text go back to PubChem BioAssay AID1440 (NMMLSC, 2008).

The whole screen tested about 220,000 compounds, of which fewer than 10 were called active. About 92% were inconclusive and are not listed. The rule behind the calls is not given here. These entries were drawn from the full list.

The target of this experiment is Guanine nucleotide-binding protein G(o) subunit alpha (Homo sapiens) + Regulator of G-protein signaling 19 (Homo sapiens) (UniProt P09471+P49795). In words: regulators of RGS19 binding to Galphao, biochemical, multiplexed bead flow cytometry (AID 1440).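 Note: fluorescent Galpha o activated by aluminum fluoride binding bead-coupled RGS19.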 The settings on record: at 10 µM. (A flow cytometer gives signals particle by particle.)
Sequence of Guanine nucleotide-binding protein G(o) subunit alpha (Homo sapiens) + Regulator of G-protein signaling 19 (Homo sapiens) (P09471 whole entry, looked up): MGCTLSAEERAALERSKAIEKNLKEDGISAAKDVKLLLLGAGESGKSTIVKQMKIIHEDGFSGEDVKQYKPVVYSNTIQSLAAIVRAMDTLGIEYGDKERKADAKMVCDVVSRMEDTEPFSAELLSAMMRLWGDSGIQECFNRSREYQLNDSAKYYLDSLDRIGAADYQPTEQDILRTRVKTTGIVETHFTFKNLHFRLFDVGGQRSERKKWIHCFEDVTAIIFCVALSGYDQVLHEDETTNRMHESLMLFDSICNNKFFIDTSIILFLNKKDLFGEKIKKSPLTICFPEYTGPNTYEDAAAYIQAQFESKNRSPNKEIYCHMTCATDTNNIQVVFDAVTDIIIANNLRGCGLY
Sequence of Guanine nucleotide-binding protein G(o) subunit alpha (Homo sapiens) + Regulator of G-protein signaling 19 (Homo sapiens) (P49795 whole entry, looked up): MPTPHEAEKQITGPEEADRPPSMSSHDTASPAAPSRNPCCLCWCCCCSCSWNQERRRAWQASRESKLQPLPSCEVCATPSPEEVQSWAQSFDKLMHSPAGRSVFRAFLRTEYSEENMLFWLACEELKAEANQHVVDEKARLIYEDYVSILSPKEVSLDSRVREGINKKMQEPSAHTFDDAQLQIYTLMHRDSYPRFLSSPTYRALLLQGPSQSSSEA
With `COc1ccc(C(=O)CN(C(=O)c2ccc(Cl)cc2)N2C(=O)C3CCCCC3C2=O)cc1` (stereo unspecified), the binding response (% of control) was 103%.
With `Cc1c(NC(=O)CSc2nc3c(cnn3-c3ccccc3)c(=O)[nH]2)c(=O)n(-c2ccccc2)n1C` the figure was 125%.
With `CC(C)CC1=C/C(=C/c2ccc(-c3ccccc3)o2)C(=O)O1` the figure was 71.1%; with `Cc1ccc(Cl)c(OCCN2CCCC(C)C2)c1` (stereo unspecified), 118%.
`Cc1cc(=O)n2[nH]c(SCc3ccccc3)nc2n1`: the binding response (% of control) was determined as 102%.
Regarding `O=C(c1ccccc1F)N1CCN(c2ccccc2)CC1`, the binding response (% of control) turned out to be 64.3%.
With `Cn1cc(CN(CCCN2CCOCC2)C(=S)Nc2cccc(Cl)c2)c2ccccc21` the figure was -17%; with `COC(=O)c1cc(OC)c(OC)cc1NC(=S)N1CCCC(CO)C1` (stereo unspecified), 98.1%.
With `Cc1ccc(NC(=O)N(Cc2ccco2)Cc2cc3cc(C)cc(C)c3nc2Cl)cc1`, the binding response (% of control) came to 92.8%.
Consider `CCOc1ccc(-c2nnc(N)o2)cc1`, for which the binding response (% of control) worked out at 71.8%.
In the case of `CC(=O)Nc1ccc(NC(=O)Oc2ccccc2)cc1`, the binding response (% of control) was determined as 99.1%.
Regarding `CCOC(=O)c1c(C)n(-c2ccc(OC)cc2)c2c(C/C(C)=N/O)c(Br)c(OC)c(O)c12`, the binding response (% of control) worked out at 120%.
The figure for `COc1cccc(C2=CC(c3ccc(OC)c(OC)c3OC)n3nnnc3N2)c1` (stereo unspecified) is 102%.
As to `O=Nc1c(O)n(Cc2ccc(Cl)c(Cl)c2)c2ccccc12`, the binding response (% of control) was 70.4%.
As to `CCOC(=O)c1nnc(-c2cccs2)nc1NC(C)C`, the binding response (% of control) stood at 220%.
Consider `CCOC(=O)c1nnn(-c2nc(OC)nc(N3CCCCC3)n2)c1-c1ccccc1`, for which the binding response (% of control) is 69.6%.
`O=C(c1cnccn1)N(Cc1cccs1)C1(C(=O)NC2CCCCC2)CCCCC1`: the binding response (% of control) was -941%.
The figure for `COc1ccc(Br)cc1-c1noc(-c2ccncc2)n1` is 92.5%; for `Cc1ccc(C(=O)NC(=S)N2CCN(C)CC2)cc1` it is 97.8%; for `CC(=O)c1nc2ccccc2n1S(=O)(=O)c1ccc(C)cc1` it is 97.2%.
In the case of `Clc1ccc(/C=N/N2CCN(Cc3ccccc3Cl)CC2)cc1`, the binding response (% of control) is 100%.
With `COc1ccc(N2CCN(C(=O)CSc3nnnn3-c3ccc4c(c3)OCCO4)CC2)cc1`, the binding response (% of control) was 94.7%.
The figure for `COc1ccc(N(C(=O)Cn2nnc3ccccc32)C(C(=O)NCc2ccco2)c2cccnc2)cc1` (stereo unspecified) is 110%; for `CC(C)(C)OC(=O)N1CCOCCOCCNCCOCCOCC1` it is 98.6%.
Turning to `CN=C(Nc1cc(C)nn1-c1ccccc1)c1ccccc1`, the binding response (% of control) came out at 113%.
As to `COCCCNC(=O)c1ccc(NS(C)(=O)=O)cc1`, the binding response (% of control) is 96.8%.
The figure for `Cc1ccc(CNCC2CCCO2)o1` (stereo unspecified) is 96.8%; for `COc1ccc2c(c1)c(C(=O)CNc1nc(C)cs1)c(C)n2C` it is 44.3%; for `FC(F)Oc1ccc(-c2c[n+]3c(n2-c2ccccc2)CCCCC3)cc1` it is 256%.
As for `Cc1nn(Cc2ccc(F)cc2)c(C)c1NC(=O)c1cnn2cccnc12`, the binding response (% of control) worked out at 109%.
For `CC1=C(C(N)=O)C(c2cccc(OCc3ccccc3)c2)n2nnnc2N1` (stereo unspecified), the binding response (% of control) stood at 91.9%.
The figure for `Cc1ccc(Cl)cc1N(Cc1ccc(C(=O)NCc2cccnc2)cc1)S(=O)(=O)c1ccccc1` is 98.3%.
Consider `CCCCCOc1ccc(NC(=O)CCCC(=O)O)cc1`, for which the binding response (% of control) was found to be 81.9%.
With `C#CCn1cnc2c(cnn2-c2ccc(C)c(C)c2)c1=O` the figure was 106%; with `COc1ccc(C(=O)CSc2nc3ncccc3[nH]2)cc1OC`, 52.5%; with `CCn1cc(C(=O)NCC2CCCO2)c2cc(OC)c(OC)cc2c1=O` (stereo unspecified), 103%.
With `Cc1cc(C)nc(SCC(=O)N2CCC(C(N)=O)CC2)n1` the figure was 105%.
With `CCC(=O)N1CCc2cc(S(=O)(=O)NC(Cc3ccccc3)C(=O)Nc3nccs3)ccc21` (stereo unspecified) the figure was -46.3%.
On to `O=c1[nH]c2cc3c(cc2cc1CN(Cc1ccc2c(c1)OCO2)Cc1nnnn1CC1CCCO1)OCO3` (stereo unspecified), for which the binding response (% of control) is 90.7%.
For the compound `Cc1ccc(/C=C2\CCCC3=C2NC(=S)NC3c2ccc(C)cc2)cc1` (stereo unspecified), the binding response (% of control) amounted to 203%.
As to `C=CCn1c2ccccc2c2nnc(SCN3C(=O)c4ccccc4C3=O)nc21`, the binding response (% of control) amounted to 77.7%.
In the case of `CCCC(C)NC(=O)Cc1ccccc1[N+](=O)[O-]` (stereo unspecified), the binding response (% of control) is 110%.
With `O=C(CN1CCSCC1)N1CCc2[nH]c3ccc(Br)cc3c2C1`, the binding response (% of control) turned out to be 66.9%.
As to `CCc1ccc(OCC(=O)Nc2cc(S(=O)(=O)CC)ccc2O)cc1`, the binding response (% of control) was found to be 89.9%.
`Cc1ccc(NC(CC(=O)c2ccccc2)c2ccc(F)cc2)cc1` (stereo unspecified): the binding response (% of control) worked out at 100%.
Regarding `O=C1COc2ccc(C(=O)NCc3ccc4c(c3)OCO4)cc2N1`, the binding response (% of control) is 104%.
Take `CC(NC(=O)C(=O)NN=C1CCCCCCCCCCC1)c1ccccc1` (stereo unspecified): the binding response (% of control) amounted to 101%.
For the compound `COc1ccc(-c2nn[nH]n2)cc1OC`, the binding response (% of control) was determined as 116%.
Consider `O=C(CN1CCOCC1)Nc1ncc(Cc2ccccc2Cl)s1`, for which the binding response (% of control) stood at 108%.
In the case of `Clc1ccc(-c2nn3c(C4COc5ccccc5O4)nnc3s2)cc1` (stereo unspecified), the binding response (% of control) was found to be 17.6%.
For `C/C(CC(=O)Nc1cccc(Cl)c1C)=N\NC(=O)C(=O)NCC(C)C`, the binding response (% of control) was found to be 105%.
Consider `COC(=O)CNC(=O)COC(=O)c1ccc(OC)c([N+](=O)[O-])c1`, for which the binding response (% of control) was 98.3%.
The figure for `CCN1CCN(C(c2cccs2)C(C)NC(=O)c2c(F)cccc2F)CC1` (stereo unspecified) is 114%; for `BrC(/C=C\c1ccccc1)=N/Nc1nc(N2CCOCC2)nc(N2CCOCC2)n1` it is 98.4%; for `O=C(c1ccccc1NS(=O)(=O)c1ccc(Br)s1)N1CCCC1` it is 102%.
The figure for `Cc1cc(C)c(C#N)c(SCC(=O)N2CCCCC2)n1` is 91.6%.
